Assay results from PubChem BioAssay (EPA / NIEHS).
Several values for one entry are separate records, joined by “and”; a condition that tells them apart may be missing. Equal entries are not always repeated. Results filed as inconclusive are left out. Some structures have more than one record in an assay (separate samples or runs), and their calls can disagree. Activity calls are given as the source filed them. How the source made its calls, unless noted: active means hit-call score of the fitted dose curve at least 0.9, where 1 is the maximum; inactive means score below 0.9.

Experiments:
[1] = CCTE_Mundy_HCI_Cortical_Synap_Neur_Matur_NeuriteSpotCountPerNeuron: CCTE's Synaptogenesis and Neurite Maturation Assay in rat cortical cells for Neurite Spot Count per Neuron Count, Mundy Lab (AID 2284215)
Outline: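 Synapse density is scored as synaptophysin spots along neurites per neuron in fixed rat cortical neurons, measured at DIV 12 after chemical dosing at DIV 7. DMSO is the negative control and activity baseline.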

[2] = CCTE_Mundy_HCI_Cortical_Synap_Neur_Matur_SynapseCount: CCTE's Synaptogenesis and Neurite Maturation Assay in rat cortical cells for Synapse Count, Mundy Lab (AID 2284218)
Outline: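 High-content imaging of synaptophysin puncta per MAP2-positive neuron (Hoechst nuclei) in rat cortical cells exposed DIV 7–12 after glial arrest with AraC at DIV 5; decrease relative to DMSO scored.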

[3] = CCTE_Mundy_HCI_Cortical_Synap_Neur_Matur_NeuriteCount: CCTE's Synaptogenesis and Neurite Maturation Assay in rat cortical cells for Neurite Count, Mundy Lab (AID 2284222)
Outline: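 Chemical exposure runs DIV 7–12 in rat cortical cultures, glia suppressed by AraC at DIV 5; measurement is at DIV 12. Imaging-derived neurite counts are fitted against DMSO baseline.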

[4] = CCTE_Mundy_HCI_Cortical_Synap_Neur_Matur_CellBodySpotCount: CCTE's Synaptogenesis and Neurite Maturation Assay in rat cortical cells for Cell Body Spot Count, Mundy Lab (AID 2284223)
Outline: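 Synapse number at neuronal cell bodies was quantified as synaptophysin puncta per neuron in rat cortical cultures exposed from DIV 7 to DIV 12. Values were normalised to DMSO.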

[5] = UKN4_HCS_LUHMES_cell_viability: Viability Assessment in the University of Konstanz (UKN) Leist Lab Neurite Outgrowth Assay in human LUHMES cells (UKN4) (AID 2284232)
Outline: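 Viability was read by high-content imaging of calcein-AM/H-33342-stained cells after 24 h toxicant exposure, staining included. Cells: human LUHMES on day 2 of dopaminergic differentiation, dosed shortly after attachment; DMSO baseline, bidirectional curve fitting.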

[6] = UKN2_HCS_IMR90_cell_viability: Viability Assessment in the University of Konstanz (UKN) Leist Lab Neural Crest Cell Migration Assay in human induced IMR90 Pluripotent Stem Cells (UKN2) (AID 2284233);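 further: viability of neural crest cells differentiated from IMR90 iPSC measured by calcein-AM fluorescence imaging; cells exposed to compound for 24 h after a 24 h migration phase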
Outline: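 cMINC format, iPSC-derived neural crest (IMR90); 24 h migration (EGF/FGF, N2-S), then 24 h toxicant. Calcein-AM/H-33342 stain 30 min; fluorescence intensity by HCS; DMSO-normalised, bidirectional fitting.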

[7] = CCTE_Mundy_HCI_Cortical_NOG_NeuronCount: CCTE's Neurite Outgrowth Assay in rat cortical cells for Neuron Count, Mundy Lab (AID 2284236; active means hit-call score of the fitted dose curve at least 0.9, where 1 is the maximum;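 further: neurons counted by imaging betaIII-tubulin and Hoechst stained cortical cells; cells exposed to compound for about 48 hours before fixation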)
Outline: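 Read-out: neuron number by high-content imaging of betaIII-tubulin (Alexa Fluor-488) and Hoechst-labelled rat primary cortical cells.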

[8] = CCTE_Mundy_HCI_Cortical_NOG_BPCount: CCTE's Neurite Outgrowth Assay in rat cortical cells for Branch Point Count, Mundy Lab (AID 2284237);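 further: branch points counted about two days after chemical exposure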
Outline: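 Measured 50.33 h after dosing, this morphology endpoint uses rat primary cortical cultures labelled for betaIII-tubulin. Branch points are quantified by high-content imaging, with DMSO as negative control and baseline.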

[9] = CCTE_Mundy_HCI_hNP1_Casp3_7: CCTE's Caspase-Glo 3/7 Assay in human neuroprogenitor cells for Apoptosis, Mundy Lab (AID 2284240)
Outline: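 Neuroepithelial-lineage stem cells from WA09 embryonic cells were treated with chemicals after 40–44 h of culture. Twenty-four hours later, caspase-3/7 activation was detected luminescently after a 30 min room-temperature reagent step, with DMSO as baseline.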

[10] = CCTE_Mundy_HCI_hNP1_CellTiter: CCTE's Cell Titer-Glo 2 Assay in human neuroprogenitor cells for Viability, Mundy Lab (AID 2284241; active means hit-call score of the fitted dose curve at least 0.9, where 1 is the maximum)
Outline: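 Measures ATP content in human neural progenitors derived from WA09 embryonic cells. Read-out at 26.5 hours after dosing, with DMSO serving as the negative control and baseline.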

[11] = CCTE_Mundy_HCI_Cortical_Synap_Neur_Matur_NeuronCount: CCTE's Synaptogenesis and Neurite Maturation Assay in rat cortical cells for Neuron Count, Mundy Lab (AID 2284242; active means hit-call score of the fitted dose curve at least 0.9, where 1 is the maximum;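 further: hits reduce neuron count versus DMSO baseline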)
Outline: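 Neuron counts come from automated high-content imaging of Hoechst nuclei and MAP2/synaptophysin immunostaining at DIV 12, with loss of signal judged against DMSO. Cultures of rat cortical cells had glial growth arrested by AraC at DIV 5; chemical exposure began DIV 7.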

[12] = read-out: Monokine induced gamma interferon (MIG), CXCL9 (gene 4283); assay: BSK_KF3CT_MIG: BioMAP Diversity Plus: KF3CT Assay for Monokine induced gamma interferon (MIG) Biomarker Activity (AID 2284248); conditions: primary human keratinocytes with fibroblasts
Outline: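 The assay uses a co-culture of human keratinocytes and foreskin fibroblasts. Measurement occurs 24 hours after dosing, with MIG detected by ELISA and the DMSO control as baseline.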

[13] = read-out: Collagen I, COL1A1 (gene 1277); assay: BSK_hDFCGF_CollagenI: BioMAP Diversity Plus: hDFCGF Assay for Collagen I Biomarker Activity (AID 2284250); conditions: primary human foreskin fibroblasts
Outline: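 Collagen I quantified by ELISA 24 h after chemical dosing of human dermal fibroblast primary cells, with parallel SRB staining (0.1%, TCA-fixed, 560 nm) for overt cytotoxicity.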

[14] = read-out: Interferon-inducible T-cell alpha chemoattractant (ITAC), CXCL11 (gene 6373); assay: BSK_hDFCGF_ITAC: BioMAP Diversity Plus: hDFCGF Assay for Interferon-inducible T-cell alpha chemoattractant (ITAC) Biomarker Activity (AID 2284251); conditions: primary human foreskin fibroblasts
Outline: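 Chemical dosing of primary human foreskin fibroblast cultures preceded ELISA measurement of I-TAC at 24 h. Response was analysed in the positive direction using DMSO as baseline, while parallel SRB staining measured cytotoxicity.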

[15] = read-out: Plasminogen activator inhibitor-1 (PAI1), SERPINE1 (gene 5054); assay: BSK_KF3CT_PAI1: BioMAP Diversity Plus: KF3CT Assay for Plasminogen activator inhibitor-1 (PAI1) Biomarker Activity (AID 2284252); conditions: primary human keratinocytes with fibroblasts
Outline: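 PAI-1 levels quantified by ELISA after 24 h compound exposure of primary human skin keratinocytes co-cultured with fibroblasts. Activity is the gain relative to DMSO; cytotoxicity tracked in parallel cultures via SRB staining.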

[16] = read-out: Interleukin-8 (IL8), CXCL8 (gene 3576); assay: BSK_KF3CT_IL8: BioMAP Diversity Plus: KF3CT Assay for Interleukin-8 (IL8) Biomarker Activity (AID 2284254); conditions: primary human keratinocytes with fibroblasts
Outline: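 ELISA detection of IL-8 from a human skin co-culture, keratinocytes with foreskin fibroblasts, at 24 h following chemical exposure, with gain of signal scored against DMSO controls.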

[17] = read-out: Intercellular Adhesion Molecule 1 (ICAM1), ICAM1 (gene 3383); assay: BSK_BE3C_ICAM1: BioMAP Diversity Plus: BE3C Assay for Intercellular Adhesion Molecule 1 (ICAM1) Biomarker Activity (AID 2284278); conditions: primary human bronchial epithelial cells;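 further: cell-surface ICAM-1 protein level quantified by ELISA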
Outline: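 ICAM-1 quantified by ELISA and fitted against DMSO baseline, 24 h post-dosing in BE3C cultures of primary human lung bronchial epithelial cells. Cytotoxicity checked in parallel cultures by total protein SRB staining.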

[18] = read-out: Interferon-inducible T-cell alpha chemoattractant (ITAC), CXCL11 (gene 6373); assay: BSK_BE3C_ITAC: BioMAP Diversity Plus: BE3C Assay for Interferon-inducible T-cell alpha chemoattractant (ITAC) Biomarker Activity (AID 2284279); conditions: primary human bronchial epithelial cells
Outline: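 BE3C cells (human primary bronchial epithelium), 24 h compound exposure, I-TAC by ELISA, DMSO = negative control/baseline, positive fitting direction.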

[19] = read-out: Interleukin-8 (IL8), CXCL8 (gene 3576); assay: BSK_BE3C_IL8: BioMAP Diversity Plus: BE3C Assay for Interleukin-8 (IL8) Biomarker Activity (AID 2284280); conditions: primary human bronchial epithelial cells
Outline: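 Measured at 24 h after treatment, IL-8 from human primary bronchial epithelial cells is determined by ELISA, and the response is modelled as increasing relative to DMSO negative control.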

[20] = read-out: Epidermal growth factor receptor (EGFR), EGFR (gene 1956); assay: BSK_BE3C_EGFR: BioMAP Diversity Plus: BE3C Assay for Epidermal growth factor receptor (EGFR) Biomarker Activity (AID 2284281); conditions: primary human bronchial epithelial cells
Outline: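 Measured 24 h after dosing in primary human bronchial epithelial cultures, EGFR was read by ELISA; gain of signal over DMSO control defined activity.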

Measured: AC50

[Cd+2].[Cl-].[Cl-]
inactive: [9] | [10] | [16] | [17] | [19]
active: [1] 1.19 µM | [2] 1.25 µM | [3] 2.71 µM | [4] 6.06 µM | [5] 8.98 µM | [6] 4.14 µM | [7] 9.84 µM | [8] 18.9 µM | [11] 0.728 µM | [12] 33.6 µM and 36.8 µM | [13] 1.42 µM and 465 nM | [14] 10 µM and 7.2 µM | [15] 34.5 µM and 29.9 µM | [16] 26.8 µM | [18] 28.9 µM and 31.5 µM | [19] 0.0538 µM | [20] 31.6 µM and 12.3 µM
